Bioassay records as filed in PubChem BioAssay.
POLI inh = DNA polymerase iota (human) inhibition; Q9UNA4; 1% of 390,000 active; Pol iota fluorescent replication assay, 10 min; Potency, µM (series often up to 115 µM), actives largely listed as inhibitors
Target sequence (Q9UNA4 whole entry, looked up): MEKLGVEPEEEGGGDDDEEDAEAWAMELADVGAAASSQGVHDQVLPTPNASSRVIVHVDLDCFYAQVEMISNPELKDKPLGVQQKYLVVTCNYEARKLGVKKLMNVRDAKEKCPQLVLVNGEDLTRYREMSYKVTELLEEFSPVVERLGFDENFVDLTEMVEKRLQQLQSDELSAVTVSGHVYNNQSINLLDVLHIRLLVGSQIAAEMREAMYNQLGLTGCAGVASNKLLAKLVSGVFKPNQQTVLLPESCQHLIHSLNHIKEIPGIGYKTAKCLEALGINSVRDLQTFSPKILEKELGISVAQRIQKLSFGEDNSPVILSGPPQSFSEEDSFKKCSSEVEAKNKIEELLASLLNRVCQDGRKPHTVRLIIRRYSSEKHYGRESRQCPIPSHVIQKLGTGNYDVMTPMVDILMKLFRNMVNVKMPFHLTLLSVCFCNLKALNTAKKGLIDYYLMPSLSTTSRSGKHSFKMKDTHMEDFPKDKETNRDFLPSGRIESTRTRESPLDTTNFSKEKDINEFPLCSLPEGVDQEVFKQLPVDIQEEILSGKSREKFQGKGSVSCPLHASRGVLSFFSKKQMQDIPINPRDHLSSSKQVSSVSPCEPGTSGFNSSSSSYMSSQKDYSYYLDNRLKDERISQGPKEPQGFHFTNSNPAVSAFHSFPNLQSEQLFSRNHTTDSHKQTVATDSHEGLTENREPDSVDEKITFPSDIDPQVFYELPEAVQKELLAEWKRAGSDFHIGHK
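Pol iota at 10 nM preincubated 15 min with compounds at room temperature; reaction started with fluorescent substrate, 50 nM final. Fluorescence read kinetically at 0 and 10 min; buffer-only wells as negative control.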
WRN inhibitor = WRN helicase (human) inhibition; Q14191; WRN helicase unwinding, fluorescent forked duplex, kinetic; Potency, µM (series often up to 114 µM), hits mostly inhibitors; 0.46% of 360,000 active; AID 651768; also: nearly all actives have a fitted effect of over 55% in size
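Screening of the MLSMR collection measured strand separation of a quenched forked DNA duplex (100 nM) by 20 nM WRN with 2 mM ATP, all final. Compounds were preincubated with enzyme 15 min at room temperature.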
POLB inh = DNA polymerase beta (human) inhibition; AID 485314; Pol beta primer extension/strand displacement, fluorescence kinetic; 1.3% of 340,000 active; P06746; Potency, µM (titrated, usually from 114 µM), usual class: inhibitors
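Values derive from four-parameter Hill fits of normalized kinetic data: reads at 0 and 10 min following addition of 50 nM substrate to 10 nM Pol beta preincubated 15 min with compound.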
Pol eta inh-1 = blocks human DNA polymerase eta activity | 1.2% of 390,000 active | Q9Y253 | AID 588591 | Potency, µM (doses to about 114 µM), usual class: inhibitors | recombinant Pol eta, fluorescent DNA replication assay
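Pol eta (10 nM) was preincubated with compounds for 15 min at room temperature, after which fluorescent replication substrate (50 nM final) was added to start the reaction. Fluorescence was read kinetically at 0 and 10 min.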
PI5P4Ka inh = blocks human PI5P4K alpha kinase activity | P48426 | PI5P4Kalpha enzyme, ADP-Glo luminescence, 60 min; active compounds read low | max response, % | 1.2% of 330,000 active | AID 652105; active = max response of -50% or lower; inconclusive = between -30% and -50%; inactive = -30% or higher; also: value at the top dose of about 77 µM
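Compounds were pin-transferred onto PI5P4Kalpha and substrate in HEPES pH 7.4 buffer with EGTA, CHAPS and 5% DMSO. ATP (5 microM final) started the reaction, which ran 60 minutes at room temperature before ADP-Glo detection.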
Pol kappa inh-1 = inhibitors of human DNA polymerase kappa. purified Pol kappa, fluorescent DNA synthesis assay, 10 min. Potency, µM (series often up to 107 µM), hits mostly inhibitors. 0.53% of 400,000 active
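Pol kappa 10 nM + cpd, 15 min RT; start w/ substrate 50 nM final; fluorescence kinetic read, 0 and 10 min. Neg ctrl: buffer, no enzyme.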
Pol kappa inh-2 = Pol kappa (human) inhibition, cherry-pick confirmation | 76% of 920 active | AID 720501 | Potency, µM, most hits filed as inhibitors | shares compounds with Pol eta inh-1 | purified Pol-kappa, fluorescent strand-displacement substrate
Pol eta inh-2 = confirmation of human DNA polymerase eta inhibitors | 64% of 2,600 active | shares compounds with Pol eta inh-1 | Potency, µM, usual class: inhibitors | Pol eta primer extension, TAMRA/BHQ fluorescence, 10 min
Numbers stand for hits; i = inactive; ? = inconclusive; nt = no result given; [ ] = another dose, or the depositor's remark. Hits are enriched below; roughly 2.8% of the tested compounds scored in any of these assays. Unless noted, calls follow the shape of the dose curve; as a rule, active = well fitted curve in the direction sought with a large enough effect; inconclusive = small, poorly fitted or top-dose-only effect, or another doubt; inactive = no such curve, though single readings can be large; an effect the other way counts as inactive or inconclusive.

SMILES | POLI inh | WRN inhibitor | POLB inh | Pol eta inh-1 | PI5P4Ka inh | Pol kappa inh-1 | Pol eta inh-2 | others
N=C1/C(=C\c2coc3ccc(O)cc3c2=O)C(=O)N=C2SC=CN12 | ? | 56µM | 4µM | 13µM | -69 | ? | 19
Cc1cc(Cl)c(OCCOCCN2CCCC(C)C2)c(Br)c1 (stereo unspecified) | i | i | i | i | i | i | nt
CC(=O)c1ccc(S(=O)(=O)Nc2ccc(-c3ccc4nnc(C)n4n3)cc2)cc1 | i | i[11.6 µM] | 28.2µM | 20µM | ? | ? | ?
NS(=O)(=O)c1ccc(NC(=S)NC(=O)/C=C/c2ccco2)cc1 | ? | i[11.6 µM] | ? | 32µM | i | ? | ? | Pol kappa inh-2=38
CCCc1cc(=O)oc2cc(OCC(=O)NC(Cc3c[nH]c4ccc(O)cc34)C(=O)O)c(Cl)cc12 (stereo unspecified) | ? | i | i | 40µM | i | ? | ?
c1ccc(-[n+]2nc(Nc3cccc4ccccc34)sc2-c2c3ccccc3cc3ccccc23)cc1 | i | i | nt | i | i | i | nt
COc1ccc(NC(=O)c2ccco2)cc1NC(=O)c1cc(Cl)ccc1OC | i | nt | ? | 89µM | nt | i | nt | Pol kappa inh-2=42
COC(=O)c1c(OC)cc2c(c1C)Oc1c(Cl)c(O)c(Cl)c(C)c1C(=O)O2 | nt | nt | nt | nt | nt | i | nt
CCOc1ccc(NC(=O)CSc2nc(=O)[nH]c3c2CCC3)cc1 | i | nt | i | i | nt | i | nt
CCN(CC)c1ccc(NC(=O)Nc2ccc(C(C)=O)cc2)cc1 | i | i | ? | i | i | i | nt
CNc1ccc(Br)cc(C(=O)/C=C/c2ccc3c(c2)OCO3)c1=O | 3.16µM | ? | 20µM | 10µM | ? | 35.5µM | ?
CC(=O)C(=Cc1ccc(C(=O)O)cc1)C(C)=O | ? | i | ? | 40µM | i | ? | ?
COc1cc(/C=C2\C(=O)NN(c3ccccc3)C2=O)ccc1OCC(N)=O | nt | nt | i | nt | nt | nt | nt
COc1cccc(NC(=O)CN(C)C(=O)c2cc3c(s2)CCC(C)C3)c1 (stereo unspecified) | i | i | nt | i | i | i | nt
CN(C)/C=N/c1nc(Sc2ccc(C(F)(F)F)cc2[N+](=O)[O-])n[nH]1 | i | i | i | i | i | i | nt
Cc1ccc(S(=O)(=O)CCC(=O)OCC(=O)Nc2sccc2C#N)cc1 | nt | i | nt | 28µM | -60 | nt | ?
CCOc1ccc(OCC(=O)NCCS(=O)(=O)N2CCN(c3ccccc3)CC2)cc1 | nt | i | nt | i | i | nt | nt
Cc1cccc(-n2c(SCC(=O)Nc3ccccc3C)nc3c(oc4ccccc43)c2=O)c1 | i | nt | i | i | nt | i | nt
Nc1ccc(C(=O)Nc2ccc3c(O)cc(S(=O)(=O)O)cc3c2)cc1 | ? | i[11.6 µM] | nt | 11µM | -52 | ? | 76 | Pol kappa inh-2=?
CCOc1cc(CNc2ccccc2)cc(Br)c1OCc1ccc(F)cc1 | i | i | i | i | i | i | nt
O=C(O)c1cccc(-c2ccc(/C=N/Nc3nn[nH]n3)o2)c1 | i | i | ? | ? | ? | ? | 67
CCOc1ccc(NS(=O)(=O)c2ccc3[nH]cc(C(=O)NCC4CCCO4)c(=O)c3c2)cc1 (stereo unspecified) | ? | i | ? | ? | i | i | nt
COc1ccc(OC)c(/C=c2\sc3nc(-c4cccs4)nn3c2=O)c1 | i | i | ? | ? | i | i | nt
O=C(O)c1ccccc1C(=O)c1ccc2oc(=O)[nH]c2c1 | ? | i[11.6 µM] | nt | 22µM | i | ? | 38 | Pol kappa inh-2=?
O=C(NCC1CCCO1)c1cc(-c2ccco2)nc2ccccc12 (stereo unspecified) | ? | i | 45µM | 16µM | ? | ? | 85
Cc1ccc(NC(=S)Nc2cccc3cnccc23)cc1 | i | i | i | i | i | i | nt
CC(=O)N1CCC(C(=O)Nc2cc(S(=O)(=O)N3CCCCC3)ccc2C)CC1 | nt | i | nt | i | i | nt | nt
COc1cc(C2C(C#N)=C(N)OC3=C2C(=O)CC(C)(C)C3)cc2c1OCO2 (stereo unspecified) | 25µM | ? | nt | ? | -59 | ? | ?
